The text below walks through data of PubChem BioAssay AID463212 (Sanford-Burnham Center for Chemical Genomics, 2010).

The structures appear in SMILES notation. The whole screen tested about 330,000 compounds, of which about 4,400 (1.3%) were called active. The full list was thinned out, with actives kept by preference. Unmarked numbers belong to inactive results.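 The calls were made as follows: active = growth inhibition of the mutant yeast at or above 50%; inactive = the rest.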

Usually inhibition stands for the change of the read-out against control, counted positive when it falls.

A short description of this test: growth inhibitors of tim23-1 mutant yeast, primary screen, luminescence, uHTS (AID 463212).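 Also: temperature-sensitive mutant grown at 25 °C; plate controls were DMSO-treated mutant yeast for no effect and medium wells lacking yeast for full effect.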 To be noted: S. cerevisiae tim23-1 growth, BacTiter-Glo luminescence, 24 h; at 20 µM; stronger effect = higher value.
Turning to `C/C(CC(=O)Nc1cccc(F)c1)=N\NC(=O)C(=O)NC1CCCCC1`, the inhibition is 18.3%.

In the case of `COc1ccc(C(=O)Nc2cc(C)c(NC(=O)c3ccccc3OC)cn2)cc1`, the inhibition is 28.7%.

Consider `Cc1ccccc1C(=O)NC(=S)NC1CC1`, for which the inhibition was 56.1% (active).

Take `CC1=C(C(N)=O)C(c2ccc3c(c2)OCO3)n2nc(-c3cccc(C)c3)nc2N1` (stereo unspecified): the inhibition is 18.1%.

For `CCC(C)OC(=O)C(C)Oc1ccc(-c2ccccc2)cc1` (stereo unspecified), the inhibition is 3.46%.

For `Cc1ccc(C)c(OCc2cc(C(=O)N3CCN(c4cnccn4)CC3)no2)c1`, the inhibition was 23.9%.

Consider `O=C(Nc1nnc(CCOCCOCCc2nnc(NC(=O)c3ccco3)s2)s1)c1ccco1`, for which the inhibition was -4.68%.

Regarding `CC1(C)C2CCC1(C)C(OC(=O)CCn1ccnc1)C2` (stereo unspecified), the inhibition was 13.1%.

In the case of `COc1ccc(CNC(=O)/C(C#N)=C/c2cccc(OC)c2OC)cc1`, the inhibition is 71.3% (active).

Take `Cc1ccc(S(=O)(=O)NCC(C)NS(C)(=O)=O)cc1` (stereo unspecified): the inhibition was -7.63%.

`O=C1N=C(N2CCCC2)S/C1=C\c1cccc(Br)c1`: the inhibition was 27.3%.

As for `CCOC(=O)Nc1ccc2c(c1)N(C(=O)CN1CCN3CCCC3C1)c1ccccc1CC2` (stereo unspecified), the inhibition is 11.3%.

As to `CCCCN1C(=O)/C(=C(/C#N)C(N)=O)c2ccccc21`, the inhibition was 21.8%.

`O=C1Oc2ccccc2C(=O)/C1=C/c1ccccc1O`: the inhibition was 61.1% (active).

For `COc1cc(Br)cc(/C=N/c2ncn[nH]2)c1O`, the inhibition is 72.2% (active).

Consider `N/C(Cc1ccc([N+](=O)[O-])cc1)=N\OC(=O)COc1ccc2ccccc2c1`, for which the inhibition is 60.5% (active).

Consider `Cc1cc(N2CCN(C)CC2)nc2ccc(NC(=S)N3CCOCC3)cc12`, for which the inhibition was 12.1%.

As for `O=C(N/N=C/c1cc2c(cc1Br)OCO2)C1COc2ccccc2O1` (stereo unspecified), the inhibition was 22.2%.

As to `Cc1ccc(C(=O)COc2cccc(NC(=O)c3ccco3)c2)cc1`, the inhibition was 54.5% (active).

For `CC1=NN(C(=O)Cc2ccc(C)cc2)C(O)(c2cccnc2)C1` (stereo unspecified), the inhibition was -31.5%.

On to `Cc1onc(NC(=O)c2ccc([N+](=O)[O-])o2)c1Br`, for which the inhibition is 55.6% (active).

With `CCOC(=O)c1c(NC(=O)c2ccc(S(=O)(=O)N(C)CC3CCCO3)cc2)sc2c1CC(C)(C)NC2(C)C` (stereo unspecified), the inhibition is 24%.

Take `COc1cccc(CNc2ncc(-c3ccccc3)n2C)c1`: the inhibition is -8.62%.

Consider `O=C(COC(=O)Cc1ccc(Br)cc1)Nc1c(F)c(F)c(F)c(F)c1F`, for which the inhibition was 5.57%.

Consider `NS(=O)(=O)c1ccc(CCNC(=O)NC2CCCCC2)cc1`, for which the inhibition is 8.17%.

On to `Cc1ccc(-c2cccc([C@H]3[C@@H]4C=CC[C@@H](C)[C@@H]4C(=O)N3Cc3ccccc3)c2)cc1`, for which the inhibition is 36.6%.

For the compound `COc1ccc(-c2n[nH]c(C)c2-c2ccccc2OC)c(O)c1`, the inhibition is 38.9%.

Turning to `Cc1ccc(NN=C2C(=O)OC(C)(C)OC2=O)c(C)c1`, the inhibition is -2.58%.

As for `O=C(NCCc1ccco1)c1nn(Cc2ccccc2)c(=O)c2ccccc12`, the inhibition is 8.6%.

For the compound `O=C1c2cccc3c([N+](=O)[O-])ccc(c23)C(=O)N1CC1CCCO1` (stereo unspecified), the inhibition is 87% (active).

As to `COC(=O)c1ccc(-c2c(-c3ccccc3)ncc3cc(OC)c(OC)cc23)cc1`, the inhibition was 18.9%.

`COc1ccc([N+](=O)[O-])cc1-c1nc2ccccc2nc1-c1ccccc1`: the inhibition was 36.6%.

With `O=C(N/N=C1\CCSC1)c1cc(Cl)ccc1O`, the inhibition is 7.53%.

In the case of `CC(=C/c1ccccc1)/C=N/NC(=O)c1cc(C)oc1C`, the inhibition was -0.867%.

`CCCc1cc(C(=O)Nc2ccc(Cl)cn2)cs1`: the inhibition is 33%.

`COc1cc(NS(=O)(=O)c2ccc(NC(=O)c3ccc(S(=O)(=O)N4CCCCC4)cc3)cc2)ncn1`: the inhibition is 3.91%.

Consider `COCCNC(=O)CN1C(=O)CSc2ncccc21`, for which the inhibition was 11.6%.

As to `O=C(NCc1nnc(SCC(=O)N2CCCc3ccccc32)o1)c1ccccc1F`, the inhibition is 19.1%.

For `Cc1ccccc1CSc1nnc(Cn2c(=O)sc3ccccc32)n1C`, the inhibition is 18.7%.

In the case of `CC(=O)Nc1sc2c(c1C(c1cccc(F)c1)N1CCN(CCO)CC1)CCCC2` (stereo unspecified), the inhibition is 14.7%.

With `Cc1cc(N2CCOCC2)nc2ccc(NC(=S)N3CCN(Cc4ccccc4)CC3)cc12`, the inhibition is 7.08%.

Turning to `COc1ccccc1CNC(=O)C1Cc2ccccc2C(=O)O1` (stereo unspecified), the inhibition was 17.7%.

Take `COc1ccc([N+](=O)[O-])cc1C1NN=C(c2cccc3ccccc23)S1` (stereo unspecified): the inhibition is 0.511%.

Regarding `NS(=O)(=O)c1ccc(CCNC(=O)CNC(=O)Cc2ccccc2)cc1`, the inhibition was 7.58%.

For the compound `CCCC(C)c1nnc(NC(=O)C2CC(=O)N(c3ccc(OCC)cc3)C2)s1` (stereo unspecified), the inhibition is 16%.

On to `Nc1cc(N)nc(SCC(=O)Nc2cccc(S(=O)(=O)N3CCCCC3)c2)n1`, for which the inhibition was -8.43%.

Consider `CSc1ccc(S(=O)(=O)N2CCC(C(=O)NCc3ccncc3)CC2)cc1`, for which the inhibition was 0.185%.

Regarding `NC(=NC(=O)c1ccccc1)C1=C(O)CCC1=O`, the inhibition was 15.3%.

`COc1ccc(NC(=O)NNC(=O)COc2cc(C)c(Cl)c(C)c2)c(OC)c1`: the inhibition is -17.4%.

For the compound `Cc1ccc(-c2nn(C(C)(C)C)c3ncnc(N)c23)cc1`, the inhibition is 57.5% (active).

`COc1ccccc1C1=CC(=O)C[C@H](c2ccc(F)cc2)C1`: the inhibition was 35.3%.

In the case of `O=C(Nc1ccccc1F)c1ccccc1-c1ccc(C(F)(F)F)cc1`, the inhibition is 16%.

As to `O=C(c1cc(-c2cccc(O)c2)on1)N1CCc2ccccc2C1`, the inhibition was 50.3% (active).

On to `COC(=O)N/N=C/c1ccc(-c2ccc(Cl)c(Cl)c2)o1`, for which the inhibition was 54.7% (active).

As for `CSc1ccccc1NC(=O)COC(=O)CCCOc1ccc(C)cc1`, the inhibition is -1.47%.

For the compound `O=C(c1cc(-c2ccc(O)cc2)on1)N1CCCc2ccccc21`, the inhibition was 54.2% (active).

On to `Cc1ccc(-n2ncc(C(=O)NC3CC3)c2C2CCN(C(=O)OC(C)(C)C)CC2)c(C)c1`, for which the inhibition is 13.5%.

Regarding `CC1(c2ccccc2)CC(C)(C)N(C(=O)c2cc([N+](=O)[O-])cc([N+](=O)[O-])c2)c2ccccc21` (stereo unspecified), the inhibition was 4.81%.

Turning to `COc1ccc(/C=C(\C#N)C(=O)OCC(=O)N(C)C2CCS(=O)(=O)C2)cc1` (stereo unspecified), the inhibition is -18.1%.

Turning to `O=C(COC(=O)c1ccc(O)cc1O)c1ccc2c(c1)OCCO2`, the inhibition was 59% (active).

In the case of `Cc1ccc(Oc2nc(-c3ccccn3)nc3ccccc23)cc1`, the inhibition is 63.6% (active).

For `Cc1ccccc1N1C(=O)C(Oc2ccc(Cl)cc2)C1CNCC1CCCO1` (stereo unspecified), the inhibition is 32.6%.

With `CCOc1cccc(=O)c2c(C)n(CC3CCCO3)c(C)c12` (stereo unspecified), the inhibition was -1.14%.

For the compound `CCn1c(CSc2nncn2-c2ccc(OC)cc2)nc2cc(S(=O)(=O)N(C)C)ccc21`, the inhibition is 8.84%.

As to `COc1ccc(/C(N)=N/OC(=O)Cc2ccccc2)cc1`, the inhibition was 21.8%.

`N/C(=N\OC(=O)CCc1ccccc1)c1cccnc1`: the inhibition is 18.1%.

As for `O=C(Nc1nnc(SCc2c(Cl)cccc2Cl)s1)C1CCCO1` (stereo unspecified), the inhibition was 52.3% (active).

In the case of `Cc1[nH]n(C)c(=O)c1N=Nc1ccc(S(C)(=O)=O)cc1`, the inhibition is 11.7%.

Consider `Cc1cc2c(cc1C)N(C(=O)CN1C(=O)c3ccccc3C1=O)C(C)(C)c1ssc(=S)c1-2`, for which the inhibition is 30.3%.

`O=C(CCCN1C(=O)CCC1=O)Nc1ccc(Cl)c(C(F)(F)F)c1`: the inhibition is -4.71%.

For the compound `O=C(NCc1ccc2c(c1)OCO2)c1sccc1Br`, the inhibition was 11%.

Regarding `CCCOc1ccc(/C(O)=C2/C(=O)C(=O)N(CCN(C)C)C2c2ccc(OC)c(OC)c2)cc1` (stereo unspecified), the inhibition is 3.19%.

As to `CCNC(=O)c1cnn(-c2ccccc2)c1-c1ccccc1`, the inhibition was 0.114%.

Take `CC(C)CC(=O)N1CCN(Cc2ccccc2Br)CC1`: the inhibition is 1.68%.

For the compound `Nc1cc(OC(=O)c2ccccc2Br)nn1S(=O)(=O)c1ccccc1`, the inhibition is 37.3%.

Consider `COc1ccc(C)cc1NC(=O)CSc1nnc(CC(=O)Nc2ccccc2F)n1C`, for which the inhibition was 3.22%.

For `Cc1cccc(C(C)C)c1NC(=O)COC(=O)C1CC(=O)N(Cc2ccccc2)C1` (stereo unspecified), the inhibition was -6%.

Take `O=C1NC[C@@H](Cc2ccc(O)cc2)N(CCc2cccc(F)c2)C1=O`: the inhibition was 11.4%.

As to `COC(=O)c1ccc(/C=C2/C(=O)Oc3ccccc32)cc1`, the inhibition is 34.3%.

For the compound `N#C/C(=C\c1ccc(O)c(O)c1)C(=O)NCc1ccccc1`, the inhibition was 12.3%.

As for `CN(c1ccccc1)S(=O)(=O)c1cccc(NC(=O)Cc2c(F)cccc2Cl)c1`, the inhibition was 23.3%.
